The full data set covers some 8,800 targets. This sample favours those with a hit. About 0.5% of all pairs of compound and target were hits.
Key:
Test in all cases: log2 fold change, soluble protein after heating vs DMSO (PISA); higher = thermal stabilisation; K562 lysate, 10 uM; active = over 0.2 and 3.5 SD of the protein, either way, in both replicates (recomputed)
[1] = compound: Cc1cn(-c2cc(NC(=O)c3ccc(C)c(Nc4nccc(-c5cccnc5)n4)c3)cc(C(F)(F)F)c2)cn1 [nilotinib]
How it was run: (§1)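 Quantification was by TMTpro 16plex LC-MS/MS with equalised channel sums, applied to the supernatant after 21,000xg for 90 min. Samples were crude K562 extract at 1 mg/mL protein in PBS pH 7.4 with 1 mM MgCl2, treated with 10 μM compound for 30 min, heated for 3 min across 48°C-58°C, pooled and brought to 0.5% NP-40 at 4°C. Values are log-two fold changes in thermal stability relative to solvent controls, from duplicates.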

[2] = compound: Cc1nc(Nc2n[nH]c3c2CN(C(=O)N[C@H](CN(C)C)c2ccccc2)C3(C)C)c2sccc2n1
How it was run: as §1

[3] = compound: Cc1nc(Nc2ncc(C(=O)Nc3c(C)cccc3Cl)s2)cc(N2CCN(CCO)CC2)n1 [dasatinib]
How it was run: as §1

[4] = compound: Cc1ncc(-c2ccnc(Nc3ccc(S(C)(=O)=O)cc3)n2)n1C(C)C
How it was run: as §1

[5] = compound: Cn1cc(-c2ccc3c(c2)CCN3C(=O)Cc2cccc(C(F)(F)F)c2)c2c(N)ncnc21
How it was run: as §1

[6] = compound: Cn1cc(CNCC2CCN(c3ncc(C(=O)NO)cn3)CC2)c2ccccc21 [quisinostat]
How it was run: as §1

[7] = compound: Cn1cncc1[C@@](N)(c1ccc(Cl)cc1)c1ccc2c(c1)c(-c1cccc(Cl)c1)cc(=O)n2C [tipifarnib]
How it was run: as §1

[8] = compound: NC(=O)Nc1cc(-c2cccc(F)c2)sc1C(=O)N[C@H]1CCCNC1
How it was run: as §1

[9] = compound: NC(=O)c1cnc(N[C@@H]2CCCC[C@@H]2N)nc1Nc1cccc(-n2nccn2)c1
How it was run: as §1

[10] = compound: NC1(c2ccc(-c3nc4ccn5c(=O)[nH]nc5c4cc3-c3ccccc3)cc2)CCC1
How it was run: as §1

[11] = compound: NCC(=O)Nc1ccc(-n2nc(C(F)(F)F)cc2-c2ccc3c(ccc4ccccc43)c2)cc1
How it was run: as §1

[12] = compound: O=C(CCCCCCC(=O)Nc1ccccc1)NO [vorinostat]
How it was run: as §1

[13] = compound: O=C(O)c1ccc2c(c1)nc(Nc1cccc(Cl)c1)c1ccncc12 [silmitasertib]
How it was run: as §1

[14] = compound: O=C1NC(=O)C(c2cnc3ccccn23)=C1c1cn2c3c(cc(F)cc13)CN(C(=O)N1CCCCC1)CC2
How it was run: as §1

[15] = compound: c1cn2cc(-c3ccc4cn[nH]c4c3)nc(Nc3ccc(N4CCOCC4)cc3)c2n1 [entospletinib]
How it was run: as §1

Measured: log2 fold change

BTAF1 (UniProt O14981)
inactive: [1] -0.005 | [2] 0.018 | [3] -0.028 | [4] 0.007 | [5] 0.008 | [6] -0.015 | [7] -0.011 | [8] 0.033 | [9] 0.016 | [10] 0.004 | [11] 0.01 | [13] 0.003 | [14] -0.008 | [15] -0.031
active: [12] -0.45

CD63 (UniProt P08962)
Sequence of UniProt P08962 (P08962 whole entry, looked up): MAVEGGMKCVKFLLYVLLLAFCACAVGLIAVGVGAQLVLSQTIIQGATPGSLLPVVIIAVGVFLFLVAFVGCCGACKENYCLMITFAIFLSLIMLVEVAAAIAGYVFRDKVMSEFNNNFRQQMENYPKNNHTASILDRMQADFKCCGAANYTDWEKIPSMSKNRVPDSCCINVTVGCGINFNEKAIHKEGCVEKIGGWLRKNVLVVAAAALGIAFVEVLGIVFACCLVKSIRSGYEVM
inactive: [1] -0.053 | [2] 0.098 | [3] -0.034 | [4] -0.032 | [5] 0.005 | [6] -0.08 | [7] 0.126 | [8] -0.006 | [9] -0.043 | [10] -0.009 | [11] -0.1 | [12] 0.123 | [13] -0.039 | [14] -0.173 | [15] 0.077

C12orf45 (UniProt Q8N5I9)
inactive: [1] -0.026 | [2] -0.003 | [3] 0.019 | [4] -0.017 | [5] 0.035 | [6] -0.019 | [7] -0.014 | [8] -0.015 | [9] 0 | [10] 0.024 | [11] 0.063 | [12] 0.012 | [13] -0.059 | [14] -0.027 | [15] 0

CCPG1 isoform 5 (UniProt Q9ULG6)
inactive: [1] 0.067 | [2] 0.017 | [3] 0.013 | [4] 0.087 | [5] 0.004 | [6] -0.021 | [7] -0.033 | [8] 0.029 | [9] 0 | [10] -0.073 | [11] -0.022 | [12] 0.043 | [13] -0.012 | [14] -0.025 | [15] 0

CDC40 (UniProt O60508)
Sequence of UniProt O60508 (O60508 whole entry, looked up): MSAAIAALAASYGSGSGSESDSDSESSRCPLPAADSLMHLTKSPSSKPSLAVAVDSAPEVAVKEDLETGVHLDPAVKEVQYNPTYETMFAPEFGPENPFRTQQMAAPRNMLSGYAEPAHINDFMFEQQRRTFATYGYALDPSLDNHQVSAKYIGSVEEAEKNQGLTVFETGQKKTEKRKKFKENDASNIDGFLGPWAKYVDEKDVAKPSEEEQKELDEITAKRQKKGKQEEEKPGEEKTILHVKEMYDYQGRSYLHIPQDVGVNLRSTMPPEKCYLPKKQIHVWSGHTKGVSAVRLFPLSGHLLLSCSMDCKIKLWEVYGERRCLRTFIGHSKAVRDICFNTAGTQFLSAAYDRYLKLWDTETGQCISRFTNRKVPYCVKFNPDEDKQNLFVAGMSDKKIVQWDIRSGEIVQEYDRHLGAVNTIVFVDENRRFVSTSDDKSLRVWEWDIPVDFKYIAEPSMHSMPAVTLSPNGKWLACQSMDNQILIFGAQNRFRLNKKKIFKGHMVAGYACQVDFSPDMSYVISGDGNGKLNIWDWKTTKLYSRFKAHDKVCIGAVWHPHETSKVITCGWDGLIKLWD
inactive: [1] -0.015 | [2] -0.026 | [3] -0.005 | [4] 0.039 | [5] 0.058 | [6] -0.138 | [7] 0.046 | [8] 0.02 | [9] 0.063 | [10] 0.097 | [11] 0.029 | [12] 0.08 | [13] 0.015 | [14] 0.005 | [15] 0.014

BUD23 isoform 3 (UniProt O43709)
Sequence of UniProt O43709 (O43709 whole entry, looked up): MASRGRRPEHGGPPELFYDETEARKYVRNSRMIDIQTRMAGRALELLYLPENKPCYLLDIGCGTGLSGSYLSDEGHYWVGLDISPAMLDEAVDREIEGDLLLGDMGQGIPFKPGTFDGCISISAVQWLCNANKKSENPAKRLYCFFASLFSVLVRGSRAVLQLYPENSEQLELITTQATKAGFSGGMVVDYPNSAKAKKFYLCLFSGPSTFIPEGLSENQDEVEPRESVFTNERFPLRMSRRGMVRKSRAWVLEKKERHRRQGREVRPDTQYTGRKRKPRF
inactive: [1] -0.003 | [2] -0.008 | [3] 0.035 | [4] -0.084 | [5] 0.035 | [6] 0.009 | [7] 0.015 | [8] 0.035 | [9] -0.076 | [10] -0.017 | [11] 0.007 | [12] 0.014 | [13] -0.07 | [14] -0.021 | [15] 0.055

CCNK isoform 4 (UniProt O75909)
inactive: [1] 0.011 | [2] -0.03 | [3] -0.051 | [4] -0.009 | [5] 0.003 | [6] 0.009 | [7] -0.004 | [8] -0.006 | [9] -0.005 | [10] -0.011 | [11] 0.032 | [12] 0.093 | [13] -0.007 | [14] -0.051 | [15] -0.002

CCDC186 (UniProt Q7Z3E2)
inactive: [1] -0.046 | [2] -0.056 | [3] -0.014 | [4] 0.03 | [5] 0.043 | [6] -0.03 | [7] -0.01 | [8] 0.033 | [9] -0.017 | [10] 0.001 | [11] 0.052 | [12] 0.005 | [13] 0.057 | [14] 0.012 | [15] -0.01

CBX5 (UniProt P45973)
Sequence of UniProt P45973 (P45973 whole entry, looked up): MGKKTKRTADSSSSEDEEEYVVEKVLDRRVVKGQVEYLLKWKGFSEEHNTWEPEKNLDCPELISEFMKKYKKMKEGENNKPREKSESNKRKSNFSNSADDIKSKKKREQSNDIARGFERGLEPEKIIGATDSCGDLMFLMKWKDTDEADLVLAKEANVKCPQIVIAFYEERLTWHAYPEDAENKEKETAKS
inactive: [1] 0.014 | [2] 0.011 | [3] 0.028 | [4] 0.052 | [5] -0.017 | [6] -0.09 | [7] -0.024 | [8] 0.014 | [9] -0.004 | [10] 0.007 | [11] 0.033 | [12] -0.062 | [13] -0.005 | [14] -0.048 | [15] 0.014

BCL2L12 (UniProt Q9HB09)
Sequence of UniProt Q9HB09 (Q9HB09 whole entry, looked up): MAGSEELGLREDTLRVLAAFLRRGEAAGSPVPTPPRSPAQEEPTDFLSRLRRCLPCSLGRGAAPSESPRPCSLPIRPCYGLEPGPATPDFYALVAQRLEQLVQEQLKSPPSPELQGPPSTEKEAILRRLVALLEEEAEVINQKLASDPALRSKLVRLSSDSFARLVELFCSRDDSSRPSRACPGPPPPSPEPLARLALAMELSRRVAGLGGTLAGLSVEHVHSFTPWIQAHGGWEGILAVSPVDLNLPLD
inactive: [1] -0.12 | [2] -0.007 | [3] -0.129 | [4] -0.004 | [5] 0.046 | [6] 0.022 | [7] 0.075 | [8] -0.041 | [9] 0.121 | [10] 0.013 | [11] 0.031 | [12] -0.033 | [13] 0.1 | [14] -0.085 | [15] -0.129

AURKAIP1 (UniProt Q9NWT8)
inactive: [1] -0.072 | [2] -0.019 | [3] 0 | [4] 0 | [5] -0.058 | [6] -0.02 | [7] -0.041 | [8] 0.055 | [9] 0.042 | [10] -0.071 | [11] 0.073 | [12] 0.08 | [13] -0.01 | [14] 0.071 | [15] -0.081

CARD11 (UniProt Q9BXL7)
Sequence of UniProt Q9BXL7 (Q9BXL7 whole entry, looked up): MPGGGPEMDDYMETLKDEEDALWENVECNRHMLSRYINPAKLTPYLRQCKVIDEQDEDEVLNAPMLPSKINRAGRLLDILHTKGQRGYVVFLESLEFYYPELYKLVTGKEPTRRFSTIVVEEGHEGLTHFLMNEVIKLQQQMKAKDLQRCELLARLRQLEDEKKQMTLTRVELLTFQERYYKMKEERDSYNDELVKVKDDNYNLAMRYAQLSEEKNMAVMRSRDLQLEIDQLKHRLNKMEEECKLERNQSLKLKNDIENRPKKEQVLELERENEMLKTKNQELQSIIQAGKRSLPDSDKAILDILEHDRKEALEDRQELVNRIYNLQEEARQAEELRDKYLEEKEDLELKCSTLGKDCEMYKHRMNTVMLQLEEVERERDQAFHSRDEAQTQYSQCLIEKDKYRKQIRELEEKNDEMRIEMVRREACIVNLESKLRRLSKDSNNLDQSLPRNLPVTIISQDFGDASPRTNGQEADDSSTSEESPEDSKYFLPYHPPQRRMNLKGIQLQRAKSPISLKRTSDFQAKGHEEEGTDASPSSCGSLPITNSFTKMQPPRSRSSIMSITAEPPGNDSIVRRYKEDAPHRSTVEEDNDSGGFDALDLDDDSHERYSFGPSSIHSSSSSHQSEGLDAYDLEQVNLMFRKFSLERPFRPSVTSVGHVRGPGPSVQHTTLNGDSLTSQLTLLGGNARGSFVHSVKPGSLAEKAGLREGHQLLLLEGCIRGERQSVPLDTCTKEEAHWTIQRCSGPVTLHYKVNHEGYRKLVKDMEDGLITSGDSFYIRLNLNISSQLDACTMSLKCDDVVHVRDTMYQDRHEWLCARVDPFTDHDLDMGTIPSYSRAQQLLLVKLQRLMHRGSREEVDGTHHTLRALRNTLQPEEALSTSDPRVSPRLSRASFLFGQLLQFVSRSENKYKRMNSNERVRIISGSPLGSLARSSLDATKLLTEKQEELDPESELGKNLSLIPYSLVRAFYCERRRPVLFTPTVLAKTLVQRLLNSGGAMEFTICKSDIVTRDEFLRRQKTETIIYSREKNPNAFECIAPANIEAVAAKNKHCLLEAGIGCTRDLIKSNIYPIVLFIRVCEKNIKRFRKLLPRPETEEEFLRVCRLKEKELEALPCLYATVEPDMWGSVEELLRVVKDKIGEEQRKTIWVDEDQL
inactive: [1] -0.047 | [2] 0.04 | [3] -0.053 | [4] 0.043 | [5] 0.004 | [6] -0.031 | [7] -0.015 | [8] 0.025 | [9] 0.048 | [10] 0.009 | [11] -0.113 | [13] 0.001 | [14] 0.004 | [15] -0.031
active: [12] -0.406

C3 (UniProt P01024)
Sequence of UniProt P01024 (P01024 whole entry, looked up): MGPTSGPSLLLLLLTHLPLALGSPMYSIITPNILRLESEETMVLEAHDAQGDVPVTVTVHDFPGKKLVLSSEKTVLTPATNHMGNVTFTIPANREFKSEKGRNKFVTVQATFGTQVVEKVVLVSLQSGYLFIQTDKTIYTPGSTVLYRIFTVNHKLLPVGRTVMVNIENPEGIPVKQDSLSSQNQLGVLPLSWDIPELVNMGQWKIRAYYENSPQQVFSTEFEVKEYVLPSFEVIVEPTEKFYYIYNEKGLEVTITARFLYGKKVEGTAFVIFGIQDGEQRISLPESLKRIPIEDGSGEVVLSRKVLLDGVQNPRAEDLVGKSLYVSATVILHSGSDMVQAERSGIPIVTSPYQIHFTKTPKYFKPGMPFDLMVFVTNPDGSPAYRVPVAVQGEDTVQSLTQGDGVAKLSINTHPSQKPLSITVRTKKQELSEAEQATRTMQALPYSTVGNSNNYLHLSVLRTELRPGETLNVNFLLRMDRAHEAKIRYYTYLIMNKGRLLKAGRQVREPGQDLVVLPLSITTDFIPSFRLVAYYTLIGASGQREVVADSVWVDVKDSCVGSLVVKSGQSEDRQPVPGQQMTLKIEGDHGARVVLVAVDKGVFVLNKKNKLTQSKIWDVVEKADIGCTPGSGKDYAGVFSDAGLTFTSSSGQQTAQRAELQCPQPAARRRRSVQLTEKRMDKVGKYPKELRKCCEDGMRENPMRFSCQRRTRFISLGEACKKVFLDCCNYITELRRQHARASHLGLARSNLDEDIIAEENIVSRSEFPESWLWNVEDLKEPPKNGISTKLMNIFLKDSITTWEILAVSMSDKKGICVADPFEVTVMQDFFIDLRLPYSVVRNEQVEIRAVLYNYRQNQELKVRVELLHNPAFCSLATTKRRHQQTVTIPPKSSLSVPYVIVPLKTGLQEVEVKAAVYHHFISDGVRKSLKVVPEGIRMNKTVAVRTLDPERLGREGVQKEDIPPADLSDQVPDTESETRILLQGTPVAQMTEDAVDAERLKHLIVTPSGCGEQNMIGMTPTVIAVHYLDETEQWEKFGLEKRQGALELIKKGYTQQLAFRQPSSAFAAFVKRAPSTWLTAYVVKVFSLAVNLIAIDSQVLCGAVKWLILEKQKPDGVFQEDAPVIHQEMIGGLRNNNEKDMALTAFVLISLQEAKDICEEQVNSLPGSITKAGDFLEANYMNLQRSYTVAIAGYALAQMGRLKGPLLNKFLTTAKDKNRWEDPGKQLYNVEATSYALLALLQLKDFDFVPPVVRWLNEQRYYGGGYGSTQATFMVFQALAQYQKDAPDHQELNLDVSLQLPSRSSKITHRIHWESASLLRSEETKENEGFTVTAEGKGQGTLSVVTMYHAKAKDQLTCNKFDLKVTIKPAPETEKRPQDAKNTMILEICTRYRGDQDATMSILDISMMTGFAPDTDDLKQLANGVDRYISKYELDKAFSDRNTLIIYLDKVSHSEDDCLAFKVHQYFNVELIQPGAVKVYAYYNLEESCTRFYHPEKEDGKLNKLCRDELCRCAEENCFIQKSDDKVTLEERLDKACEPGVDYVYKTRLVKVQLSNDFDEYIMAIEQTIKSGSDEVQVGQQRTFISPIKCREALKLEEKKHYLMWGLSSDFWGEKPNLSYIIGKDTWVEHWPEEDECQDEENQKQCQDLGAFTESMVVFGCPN
inactive: [1] 0.001 | [2] 0.027 | [3] 0.069 | [4] -0.006 | [5] -0.022 | [6] -0.085 | [7] 0.027 | [8] -0.025 | [9] -0.066 | [10] 0.012 | [11] 0.024 | [12] -0.098 | [13] 0.008 | [14] 0.062 | [15] -0.036

CDK5RAP2 (UniProt Q96SN8)
inactive: [1] 0.024 | [2] -0.009 | [3] -0.002 | [4] 0.056 | [5] -0.015 | [6] -0.081 | [7] -0.011 | [8] -0.006 | [9] -0.104 | [10] -0.001 | [11] 0.042 | [12] -0.156 | [13] 0 | [14] 0.026 | [15] -0.042

CBR1 (UniProt P16152)
Sequence of UniProt P16152 (P16152 whole entry, looked up): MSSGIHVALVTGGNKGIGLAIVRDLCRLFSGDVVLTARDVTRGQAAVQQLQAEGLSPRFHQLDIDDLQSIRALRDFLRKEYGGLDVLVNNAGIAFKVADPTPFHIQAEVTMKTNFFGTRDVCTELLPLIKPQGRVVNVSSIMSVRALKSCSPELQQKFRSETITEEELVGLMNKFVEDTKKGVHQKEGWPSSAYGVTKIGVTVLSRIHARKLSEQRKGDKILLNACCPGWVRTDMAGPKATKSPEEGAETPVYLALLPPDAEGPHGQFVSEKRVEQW
inactive: [1] 0.046 | [2] 0.046 | [3] 0.1 | [4] 0.076 | [5] -0.02 | [6] 0.113 | [7] -0.001 | [8] -0.021 | [9] -0.02 | [10] 0.016 | [11] -0.01 | [13] -0.024 | [14] 0.033 | [15] 0.006
active: [12] -0.377

AURKA (UniProt O14965)
inactive: [1] -0.065 | [2] 0.209 | [3] 0.226 | [4] 0.174 | [5] 0.027 | [6] -0.117 | [7] -0.088 | [8] 0.18 | [9] -0.04 | [10] -0.05 | [11] -0.008 | [12] -0.236 | [13] 0.135 | [14] 0.1 | [15] 0.167

BAG4 (UniProt O95429)
inactive: [1] -0.154 | [2] -0.039 | [3] 0.027 | [4] 0.014 | [5] 0.015 | [6] 0.019 | [7] -0.011 | [8] 0.01 | [9] 0.018 | [10] 0.038 | [11] -0.013 | [12] 0.03 | [13] -0.067 | [14] -0.025 | [15] 0.007

ATG4A (UniProt Q8WYN0)
inactive: [1] -0.022 | [2] 0.018 | [3] -0.064 | [4] 0.037 | [5] -0.038 | [6] -0.042 | [7] -0.015 | [8] 0.096 | [9] -0.02 | [10] 0 | [11] -0.059 | [13] 0.034 | [14] 0.001 | [15] 0.004
active: [12] -0.543

CDK9 isoform 2 (UniProt P50750)
active: [4] 0.403
inactive: [1] -0.035 | [2] 0.255 | [3] 0.003 | [5] -0.007 | [6] -0.028 | [7] -0.016 | [8] 0.009 | [9] 0.078 | [10] -0.04 | [11] 0.081 | [12] -0.198 | [13] 0.164 | [14] 0.402 | [15] 0.038

CHD1L (UniProt Q86WJ1)
active: [12] -0.277
inactive: [1] -0.01 | [2] -0.012 | [3] -0.024 | [4] 0 | [5] 0.024 | [6] -0.114 | [7] 0.032 | [8] 0.111 | [9] 0.028 | [10] -0.039 | [11] 0.01 | [13] 0.015 | [14] 0.164 | [15] 0.046

CEP41 (UniProt Q9BYV8)
Sequence of UniProt Q9BYV8 (Q9BYV8 whole entry, looked up): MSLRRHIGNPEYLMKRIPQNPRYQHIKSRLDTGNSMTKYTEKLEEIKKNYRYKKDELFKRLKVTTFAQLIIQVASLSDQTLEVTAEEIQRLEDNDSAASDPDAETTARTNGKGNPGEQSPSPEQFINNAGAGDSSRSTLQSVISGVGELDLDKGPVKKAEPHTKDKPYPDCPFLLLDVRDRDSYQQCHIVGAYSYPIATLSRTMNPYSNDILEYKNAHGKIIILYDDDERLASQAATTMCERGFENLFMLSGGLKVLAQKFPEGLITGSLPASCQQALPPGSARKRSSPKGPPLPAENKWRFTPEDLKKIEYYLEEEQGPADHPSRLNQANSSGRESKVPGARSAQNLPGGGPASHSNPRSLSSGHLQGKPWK
inactive: [1] 0.001 | [2] 0.034 | [3] 0.043 | [4] -0.008 | [5] -0.077 | [6] -0.068 | [7] -0.027 | [8] -0.128 | [9] 0.066 | [10] 0.076 | [11] 0.002 | [13] -0.026 | [14] -0.152 | [15] -0.017
active: [12] -0.558

— the supplement of paper PMC10849652
